The results in this text go back to PubChem BioAssay AID2672 (National Center for Advancing Translational Sciences (NCATS), 2010).

Molecules are shown by their SMILES. Records with an inconclusive call do not appear. The source made the active and inactive calls. Calls follow the shape of the dose curve; as a rule, active = well fitted curve in the direction sought with a large enough effect; inconclusive = small, poorly fitted or top-dose-only effect, or another doubt; inactive = no such curve, though single readings can be large or run the other way.

A short description of this assay: qHTS Assay Multiplex Screening to Identify Dual Action Probes in a Cell Model of Huntington: Cytoprotection in HTT Q25 expressing cells (ATP). The note with it: PC12 HTT-Q25 inducible, ATP luminescence, 40 h; series mostly up to 46.1 µM; activity change, positive = cytoprotection: at the top concentration. From the text: NIH Chemical Genomics Center [NCGC] NIH Molecular Libraries Probe Production centers Network [MLPCN] MLPCN Grant: MH084839-01A1 Assay Submitter (PI): Wei Zheng NCGC Assay Overview: Huntington's disease is a neurodegenerative disorder caused by a trinucleotide repeat expansion in Exon 1 of the Huntingtin gene. The CAG trinucleotide encodes glutamine and polyglutamine expansions cause cell death in selective areas of the brain. Huntington polyglutamine repeats have the tendency to form aggregates which are observable in later stages of the disease. The exact nature of the aggregates, whether toxic, protective, or insignificant, is unclear. A stable PC12 cell line containing a gene fusion of Exon 1 of the Huntingtin gene linked to GFP under the control of the inducible ecdysone promoter were used as the cell-based model of Huntington Disease for high throughput screening. Exon 1 of the Huntingtin gene contained an expansion of 103 polyglutamines (Q103) which, when expressed, caused cell death and distinct, bright GFP aggregates. The amount of cell death and the size and intensity of GFP aggregates increased over time and induction level. The cell death were quantified with a measurement of ATP content in the cells. A maximal 40-50% of cell death was observed when the Huntington gene was induced in this cell line. We optimized this assay in a homogeneous 1536 well format. A quantitative high throughput screen (qHTS) was conducted on the PC12 cells which were induced to express the toxic fusion construct. Small molecules which prevented cell death were identified by using a luminescent ATP quantification method (Perkin Elmer's ATPlite). To characterize compound effects on a different form of the HTT protein, PC12 cells stably containing a construct with an ecdysone inducible promoter expressing GFP fused to the exon 1 of HTTQ25 (Huntington protein which containing a 25 ployglutamine expansion) were used. Less cytoxicity occurs upon induction of HTTQ25.
PC12 cells stably containing a construct with an ecdysone inducible promoter expressing GFP fused to the exon 1 of HTTQ25 (Huntington protein which containing a 25 ployglutamine expansion) were used. NCGC Assay Protocol Summary: Sequence, Parameter, Description 1, Reagent, 5 uL 1500 cells/well 1536 TC treated White clear bottom plate 2, Compound, 23 nL Tebufenozide inducer (100 nM final) to all columns 3, Compound, 23 nL 40 uM to 0.5 nM Libraries 4, Time, 40 hours at 37C 5, Reagent, 5 ul ATPLite cell death assay reagent 6, Detector, 4 sec integration with a Viewlux Luminescent Media consisted of phenol red free DMEM + 5% equine serum (Hyclone # SH30072.03 ), 5% supplemented Bovine Calf Serum (Hyclone # SH30074.03 ), 1x pen/strep, no G418
For orientation: Quantitative high-throughput screening tests each substance at several concentrations.
As to `Cn1nnnc1Sc1ncnc2scc(-c3ccc(F)cc3)c12`, the “activity change, positive = cytoprotection” value (“activity change” for short) is -11.8% (inactive). On the same count and under the same terms, the same measure for `Cn1nnnc1Sc1ncnc2scc(-c3cccs3)c12`: -188% (inactive).

Regarding `Cn1nnnc1Sc1ncnc2scc(-c3ccsc3)c12`, the Potency was 10 µM (active). As to `Cn1nnnc1Sc1ncnc2scc(-c3cccc(N)c3)c12`, the “activity change” value was -35.7% (inactive). Same read-out and setting: the same measure for `CC(=O)c1ccc(-c2csc3ncnc(Sc4nnnn4C)c23)cc1`: -68% (inactive); for `Cn1nnnc1Sc1ncnc2scc(-c3cccc(Br)c3)c12`: -154% (inactive). On the same count and under the same terms, the same measure for `Cn1nnnc1Sc1ncnc2scc(-c3cccc(C#N)c3)c12`: 7.62% (inactive); for `Cn1nnnc1Sc1ncnc2scc(-c3ccc(N)cc3)c12`: -25.4% (inactive). On to `CC(=O)c1ccccc1-c1csc2ncnc(Sc3nnnn3C)c12`, for which the “activity change” value is -28.5% (inactive). Same read-out and setting: the same measure for `Cn1nnnc1Sc1ncnc2scc(-c3cccc4c3sc3ccccc34)c12`: 1.34% (inactive); for `Cn1nnnc1Sc1ncnc2scc(-c3ccc(Br)cc3)c12`: -147% (inactive). For the compound `Cc1ccccc1-c1csc2ncnc(Sc3nnnn3C)c12`, the “activity change” value is -42.3% (inactive). Regarding `Cn1nnnc1Sc1ncnc2scc(-c3ccc(-c4ccccc4)cc3)c12`, the “activity change” value is -14.4% (inactive). On the same count and under the same terms, the same measure for `Cn1nnnc1Sc1ncnc2scc(-c3cccc(F)c3)c12`: -189% (inactive). `Cn1nnnc1Sc1ncnc2scc(-c3cccc(C(F)(F)F)c3)c12`: the “activity change” value is -214% (inactive). Regarding `Cn1nnnc1Sc1ncnc2scc(-c3cccc(Cl)c3)c12`, the “activity change” value was -144% (inactive).

For `Cn1nnnc1Sc1ncnc2scc(-c3ccc([N+](=O)[O-])cc3)c12`, the “activity change” value was -201% (inactive). For `COc1cccc(-c2csc3ncnc(Sc4nnnn4C)c23)c1`, the Potency is 31.6 µM (active). Turning to `Cn1nnnc1Sc1ncnc2scc(-c3ccc(Cl)cc3)c12`, the “activity change” value is 296% (inactive). On to `Cn1nnnc1Sc1ncnc2scc(-c3ccc(C(=O)OC(C)(C)C)cc3)c12`, for which the “activity change” value is -159% (inactive). Still for that read-out and setting: the same measure for `COc1ccccc1-c1csc2ncnc(Sc3nnnn3C)c12`: -24.7% (inactive); for `Cn1nnnc1Sc1ncnc2scc(-c3ccccc3C(F)(F)F)c12`: -39.8% (inactive). As to `Cn1nnnc1Sc1ncnc2scc(-c3ccc(S(C)(=O)=O)cc3)c12`, the “activity change” value was -108% (inactive). Still for that read-out and setting: the same measure for `Cn1nnnc1Sc1ncnc2scc(-c3ccccc3)c12`: -9.76% (inactive). Same read-out and setting: the same measure for `COc1ccc(-c2csc3ncnc(Sc4nnnn4C)c23)cc1`: 54% (inactive). With `Cn1nnnc1Sc1ncnc2scc(-c3ccc(C(F)(F)F)cc3)c12`, the “activity change” value is -214% (inactive).

As for `Cn1nnnc1Sc1ncnc2scc(-c3ccccc3Br)c12`, the “activity change” value was 71.2% (inactive). The same measure, in the same setting: the same measure for `Cn1nnnc1Sc1ncnc2scc(-c3ccccc3[N+](=O)[O-])c12`: 81% (inactive); for `Cc1cccc(-c2csc3ncnc(Sc4nnnn4C)c23)c1`: 44.8% (inactive). As for `Cn1nnnc1Sc1ncnc2scc(-c3cc4ccccc4o3)c12`, the “activity change” value was -199% (inactive).
